Here are results for 47 compounds from PubChem BioAssay AID1259245 (Vanderbilt High Throughput Screening Facility, 2017).

Hit rate of the full screen: of about 40,000 compounds, about 1,400 (3.5%) were called active.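 How the source made its calls: active means any of four per-well response measures lying three or more SD from its plate-wide compound average, in either direction; inactive means the rest, inconclusive results apart.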 The sample as a whole holds a higher share of actives than the screen did.

In this test the target is Voltage-dependent calcium channel gamma-2 subunit (Mus musculus) + Glutamate receptor 2 (Rattus norvegicus) (UniProt O88602+P19491). As to the kind of experiment: AMPAR-TARP gamma-2 complex positive or negative modulation – cell-based, membrane potential dye, primary screen (AID 1259245). As to conditions: HEK293 GluA2+stargazin, membrane potential dye (FDSS), glutamate EC50, at 30 µM, hits were called plate by plate, in both directions; compound max-min signal: compound-alone response (agonism); glutamate slope, % of max: measured here: glutamate response slope, % max.
Chain of Voltage-dependent calcium channel gamma-2 subunit (Mus musculus) + Glutamate receptor 2 (Rattus norvegicus) (O88602 whole entry, looked up): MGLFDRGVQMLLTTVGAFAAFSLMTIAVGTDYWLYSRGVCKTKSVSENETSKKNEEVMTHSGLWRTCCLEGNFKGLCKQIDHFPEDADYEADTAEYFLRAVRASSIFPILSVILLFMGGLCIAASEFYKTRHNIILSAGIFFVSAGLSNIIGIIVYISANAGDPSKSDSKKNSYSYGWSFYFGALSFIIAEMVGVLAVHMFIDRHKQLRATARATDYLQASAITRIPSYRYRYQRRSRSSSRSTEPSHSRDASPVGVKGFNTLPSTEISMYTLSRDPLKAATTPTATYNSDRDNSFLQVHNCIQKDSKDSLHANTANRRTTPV
Chain of Voltage-dependent calcium channel gamma-2 subunit (Mus musculus) + Glutamate receptor 2 (Rattus norvegicus) (P19491 whole entry, looked up): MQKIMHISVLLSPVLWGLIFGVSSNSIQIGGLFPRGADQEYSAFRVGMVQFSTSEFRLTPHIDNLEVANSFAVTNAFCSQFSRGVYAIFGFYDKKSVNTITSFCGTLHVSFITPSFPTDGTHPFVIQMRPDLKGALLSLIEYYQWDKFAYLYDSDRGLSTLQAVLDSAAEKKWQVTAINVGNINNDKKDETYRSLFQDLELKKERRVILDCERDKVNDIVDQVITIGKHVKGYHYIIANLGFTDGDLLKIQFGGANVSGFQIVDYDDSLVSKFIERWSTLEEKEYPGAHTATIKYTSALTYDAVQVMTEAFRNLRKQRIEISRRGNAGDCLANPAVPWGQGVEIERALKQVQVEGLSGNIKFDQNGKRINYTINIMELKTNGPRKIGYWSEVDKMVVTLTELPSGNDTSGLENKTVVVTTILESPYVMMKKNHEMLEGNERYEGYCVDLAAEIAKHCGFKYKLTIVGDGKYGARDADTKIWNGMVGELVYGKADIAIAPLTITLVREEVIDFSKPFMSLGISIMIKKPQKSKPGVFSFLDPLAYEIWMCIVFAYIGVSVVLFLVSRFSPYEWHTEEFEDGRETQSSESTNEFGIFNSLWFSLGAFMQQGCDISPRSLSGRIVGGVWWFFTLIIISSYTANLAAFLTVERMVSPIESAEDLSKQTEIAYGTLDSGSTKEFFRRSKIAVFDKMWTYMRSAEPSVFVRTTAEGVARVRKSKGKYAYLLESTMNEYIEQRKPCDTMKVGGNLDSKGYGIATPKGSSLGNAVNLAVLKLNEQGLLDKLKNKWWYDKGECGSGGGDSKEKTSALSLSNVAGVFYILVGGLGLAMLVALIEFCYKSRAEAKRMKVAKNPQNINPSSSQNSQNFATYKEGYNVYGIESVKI
Turning to `O=C(Nc1onc2c1CCCC2)c1nc(-c2cnccn2)no1`, the compound max-min signal worked out at 0.128; the glutamate response, % of max was 29.1% (inactive); the glutamate slope, % of max was determined as 62.8%.

In the case of `CCN1CC(c2nc3ccccc3n2Cc2ccc(Cl)c(Cl)c2)CC1=O` (stereo unspecified), the compound max-min signal turned out to be 0.144; the glutamate response, % of max is 41.2% (inactive); the glutamate slope, % of max was 66.5%.

Turning to `Cc1nn(CCNC(=O)c2cccc([N+](=O)[O-])c2)c(C)c1Cl`, the compound max-min signal came out at 0.133; the glutamate response, % of max is 50.5% (inactive); the glutamate slope, % of max turned out to be 65.4%.

`O=S(=O)(NC1(c2nc(-c3ccsc3)no2)CCCCC1)c1ccccc1`: the compound max-min signal turned out to be 0.127; the glutamate response, % of max is 19.9% (active); the glutamate slope, % of max turned out to be 36.2%.

Turning to `CCC(C)c1ccccc1OCC(O)CN` (stereo unspecified), the compound max-min signal was found to be 0.0631; the glutamate response, % of max was 21.1% (inactive); the glutamate slope, % of max stood at 39.8%.

In the case of `O=[N+]([O-])c1cccc(S(=O)(=O)NCC(c2cccs2)N2CCOCC2)c1` (stereo unspecified), the compound max-min signal amounted to 0.129; the glutamate response, % of max is 23.5% (active); the glutamate slope, % of max came to 44.4%.

For the compound `COC(=O)Cn1c(=O)c2c(nc3n(-c4ccccc4C)c(C)c(C)n23)n(C)c1=O`, the compound max-min signal amounted to 0.0754; the glutamate response, % of max is 36.6% (inactive); the glutamate slope, % of max was determined as 56.4%.

For `COc1ccc(-n2nnnc2SC(C)C(=O)Nc2ccccc2Cl)cc1` (stereo unspecified), the compound max-min signal was found to be 0.0851; the glutamate response, % of max is 29.7% (inactive); the glutamate slope, % of max was found to be 55.7%.

Consider `COc1cccc(CNC(=O)CSc2ccc(NC(=O)c3cccc(F)c3)nn2)c1`, for which the compound max-min signal worked out at 0.0911; the glutamate response, % of max is 24.2% (inactive); the glutamate slope, % of max is 47.4%.

For the compound `Cc1ccc(S(=O)(=O)N2CCCCC2CCN)cc1` (stereo unspecified), the compound max-min signal is 0.0595; the glutamate response, % of max was 35.1% (inactive); the glutamate slope, % of max stood at 57.7%.

With `CCOc1ccc2nc(NC(=O)c3ccc(S(=O)(=O)Nc4cccnc4)o3)sc2c1`, the compound max-min signal was 0.179; the glutamate response, % of max was 32% (active); the glutamate slope, % of max was determined as 55.6%.

`COCCNC(=O)C(=O)Nc1cc(N2CCCS2(=O)=O)ccc1OC`: the compound max-min signal turned out to be 0.105; the glutamate response, % of max was 22.8% (inactive); the glutamate slope, % of max worked out at 46.1%.

As to `Cc1cccc(C(=O)Nc2cccc(N3CCCC3=O)c2)c1`, the compound max-min signal came to 0.114; the glutamate response, % of max is 45.7% (inactive); the glutamate slope, % of max is 67.6%.

Take `O=C(NC1CCc2ccccc21)c1nnn(-c2ccc(F)cc2)c1-c1ccncc1` (stereo unspecified): the compound max-min signal was found to be 0.0259; the glutamate response, % of max is 18.1% (inactive); the glutamate slope, % of max came to 25.4%.

For `COc1cccc(C(CNC(=O)c2ccc(OC(C)C)cc2)N2CCOCC2)c1` (stereo unspecified), the compound max-min signal stood at 0.0693; the glutamate response, % of max was 22.5% (inactive); the glutamate slope, % of max worked out at 42.1%.

As to `CCCCc1ccc(-n2c(C)cn3c4c(=O)n(CC(=O)OC)c(=O)n(C)c4nc23)cc1`, the compound max-min signal turned out to be 0.103; the glutamate response, % of max is 55.1% (inactive); the glutamate slope, % of max was 73.4%.

Take `Cn1cccc1C(CNC(=O)C(=O)Nc1ccccc1F)N1CCOCC1` (stereo unspecified): the compound max-min signal was 0.0712; the glutamate response, % of max was 30.1% (inactive); the glutamate slope, % of max is 55%.

Regarding `Cn1nc(NC(=O)/C=C\c2ccc3c(c2)OCO3)c2c1NC(=O)CC2c1ccco1` (stereo unspecified), the compound max-min signal was 0.119; the glutamate response, % of max is 38.8% (inactive); the glutamate slope, % of max came out at 66.5%.

As to `Cc1cnc2c(c1SCc1ccc([N+](=O)[O-])cc1)c(=O)n(C)c(=O)n2C`, the compound max-min signal was found to be 0.158; the glutamate response, % of max is 47.1% (active); the glutamate slope, % of max stood at 69.5%.

With `O=C(NNC(=O)c1ccc(=O)n(Cc2ccccc2)c1)c1ccc(F)c(F)c1`, the compound max-min signal came to 0.0736; the glutamate response, % of max is 29.9% (inactive); the glutamate slope, % of max amounted to 51.5%.

On to `CCOc1ccc(CC(=O)Nc2nn(C)c3c2C(C)CC(=O)N3)cc1` (stereo unspecified), for which the compound max-min signal worked out at 0.129; the glutamate response, % of max was 42.6% (inactive); the glutamate slope, % of max turned out to be 64.1%.

Regarding `COc1ccc(CNC(=O)C(=O)NCC2CCN(Cc3cccs3)CC2)cc1`, the compound max-min signal was found to be 0.0534; the glutamate response, % of max is 41.2% (inactive); the glutamate slope, % of max came to 57.3%.

For the compound `Cn1cccc1C(CNS(=O)(=O)c1ccc(F)cc1)N1CCOCC1` (stereo unspecified), the compound max-min signal amounted to 0.0736; the glutamate response, % of max is 28.1% (inactive); the glutamate slope, % of max is 55.5%.

Consider `CCCCN1CC(c2nc3ccccc3n2Cc2cc(C)ccc2C)CC1=O` (stereo unspecified), for which the compound max-min signal is 0.12; the glutamate response, % of max is 83.9% (active); the glutamate slope, % of max came out at 94.4%.

In the case of `CC(C)C(=O)Nc1ccc(SCC(=O)c2ccccc2)nn1`, the compound max-min signal was 0.113; the glutamate response, % of max is 25.4% (inactive); the glutamate slope, % of max turned out to be 42.3%.

In the case of `COc1ccc(N2C(=O)/C(=C/c3ccncc3)SC2=S)cc1`, the compound max-min signal turned out to be 0.061; the glutamate response, % of max is 31.6% (inactive); the glutamate slope, % of max was found to be 49.4%.

For `Cc1ccc(NC(=O)CSC2=NC(C)(C)N=C2c2ccccc2)c(C)c1`, the compound max-min signal turned out to be 0.112; the glutamate response, % of max is 41.7% (inactive); the glutamate slope, % of max is 61.7%.

As to `CC(C)Oc1ccc(C(=O)Nc2ccc3oc(=O)ccc3c2)cc1`, the compound max-min signal was 0.17; the glutamate response, % of max was 41.9% (inactive); the glutamate slope, % of max turned out to be 61.4%.

With `Cn1cnc2cc(OC(=O)c3ccc(=O)[nH]n3)ccc21`, the compound max-min signal worked out at 0.276; the glutamate response, % of max is 33% (active); the glutamate slope, % of max amounted to 52.5%.

On to `COCCCn1c(C(=O)Nc2cccnc2)cc2c(=O)n(C)c(=O)n(C)c21`, for which the compound max-min signal stood at 0.306; the glutamate response, % of max is 24.6% (active); the glutamate slope, % of max was found to be 44.9%.

Consider `CC(=O)NCCn1ncc2c(N3CCOCC3)ncnc21`, for which the compound max-min signal came out at 0.0821; the glutamate response, % of max is 32.3% (inactive); the glutamate slope, % of max came out at 59.3%.

With `C=CCNC(=O)NC1CCCCC1N1C(=O)CSC1=O` (stereo unspecified), the compound max-min signal amounted to 0.12; the glutamate response, % of max is 10.5% (inactive); the glutamate slope, % of max is 45.6%.

On to `Cn1cc(C(=O)NCc2c(F)cccc2F)nn1`, for which the compound max-min signal worked out at 0.0862; the glutamate response, % of max is 93.4% (active); the glutamate slope, % of max turned out to be 99.8%.

For the compound `COc1cccc(C(=O)Nc2nnc(-c3ccc(OC)c(OC)c3)o2)c1`, the compound max-min signal is 0.128; the glutamate response, % of max is 35.2% (inactive); the glutamate slope, % of max is 53.9%.

As to `COc1ccc(S(=O)(=O)Nc2ccc3c(c2)CCCN3S(C)(=O)=O)cc1C`, the compound max-min signal came to 0.0764; the glutamate response, % of max is 41% (inactive); the glutamate slope, % of max worked out at 56.8%.

Consider `CC(C)c1cc(NCCN2CCOCC2)n2ncc(-c3ccccc3)c2n1`, for which the compound max-min signal turned out to be 0.126; the glutamate response, % of max is 34% (inactive); the glutamate slope, % of max worked out at 54.5%.

`COc1ccc(C)cc1S(=O)(=O)Nc1cc(Cl)ccc1O`: the compound max-min signal came out at 0.201; the glutamate response, % of max was 17.5% (active); the glutamate slope, % of max was 33.4%.

For the compound `COc1ccc(CCNC(=O)Nc2c[nH]c3ccccc23)cc1`, the compound max-min signal was found to be 0.127; the glutamate response, % of max is 40.6% (inactive); the glutamate slope, % of max turned out to be 64.1%.

On to `CCn1ccnc1N1CCN(C(=O)c2ccccc2Cl)CC1`, for which the compound max-min signal was found to be 0.0774; the glutamate response, % of max is 50% (inactive); the glutamate slope, % of max was 67.4%.

Take `COCCNC(=O)c1ccc(Oc2c(C)oc3cc(OC)ccc3c2=O)cc1`: the compound max-min signal is 0.0907; the glutamate response, % of max was 9.44% (inactive); the glutamate slope, % of max came out at 21.9%.

In the case of `O=C(NC(C(=O)O)C12CC3CC(CC(C3)C1)C2)c1cc([N+](=O)[O-])ccc1Cl` (stereo unspecified), the compound max-min signal is 0.0736; the glutamate response, % of max was 35.4% (inactive); the glutamate slope, % of max is 56.5%.

Regarding `COc1cc([N+](=O)[O-])ccc1NC(=O)c1ccccc1NS(=O)(=O)c1ccccc1`, the compound max-min signal stood at 0.141; the glutamate response, % of max was 22.1% (active); the glutamate slope, % of max was found to be 34.2%.

On to `COc1ccc(Cl)cc1NC(=O)Nc1cc(N2CCCS2(=O)=O)ccc1C`, for which the compound max-min signal was 0.0964; the glutamate response, % of max was 36.6% (inactive); the glutamate slope, % of max worked out at 48.9%.

On to `COCCCNc1nc2c(c(=O)n(C)c(=O)n2C)n1CC(O)COc1ccc(C)c(C)c1` (stereo unspecified), for which the compound max-min signal is 0.0698; the glutamate response, % of max is 46.2% (inactive); the glutamate slope, % of max was 75.7%.

On to `COc1ccc(S(=O)(=O)Nc2ccc(N3CCCCS3(=O)=O)cc2)cc1F`, for which the compound max-min signal worked out at 0.0701; the glutamate response, % of max was 25.7% (inactive); the glutamate slope, % of max was found to be 44.9%.

For `COc1ccc(C)cc1S(=O)(=O)NCC1CCN(C2CCCC2)CC1`, the compound max-min signal came to 0.046; the glutamate response, % of max was 35.2% (inactive); the glutamate slope, % of max worked out at 60.4%.

On to `O=C(NCc1ccc(Cl)cc1)C(=O)NCc1c(F)cccc1F`, for which the compound max-min signal worked out at 0.122; the glutamate response, % of max was 54.4% (inactive); the glutamate slope, % of max amounted to 66.8%.
